Assay results reported in PubChem BioAssay (EPA / NIEHS).
“And” between values parts separate entries of the source, which are not always exact repeats. Equal entries are not always repeated. Records with an inconclusive call do not appear. More than one record can exist for a structure, and the calls need not agree. The source made the active and inactive calls. How the source made its calls, unless noted: active means hit-call score of the fitted dose curve at least 0.9, where 1 is the maximum; inconclusive means response in the unintended direction; inactive means score below 0.9.

Assays:
[1] = ATG_XTT_Cytotoxicity: Cytotoxicity Assessment in the Attagene TRANS-FACTORIAL HepG2 Assay (AID 2283584);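 on AC50: XTT signal for cell number as viability in transfected HepG2 cells; cells exposed to compound for 24 h before reading; active means loss of viability signal versus DMSO baseline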
Method in brief: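 HepG2 cells transiently transfected with GAL4-UAS multiple reporter units, dosed 24 h; cytotoxicity read by XTT as loss of signal versus DMSO baseline.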

[2] = TOX21_p53_BLA_p2_viability: Viability Assessment in the Tox21 HCT-116 p53 Agonism Beta-lactamase Assay, Phase 2 (AID 2283591);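 further: actives lower the ATP signal meaning cytotoxicity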
Method in brief: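 HCT-116 p53-bla cells (4000/well) rested 5 h at 37C, then received compounds in DMSO (217-fold dilution) for 16 h at 37C, 5% CO2. After the CCF4 read, CellTiter-Glo was added; ATP luminescence was read after 30 min at room temperature.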

[3] = biological target: Cellular tumor antigen p53 (Homo sapiens) (UniProt P04637); assay: TOX21_p53_BLA_p2_ratio: Tox21 HCT-116 p53 Agonism Beta-lactamase Assay, Ratio, Phase 2 (AID 2283592)
Chain of Cellular tumor antigen p53 (Homo sapiens) (P04637 whole entry, looked up): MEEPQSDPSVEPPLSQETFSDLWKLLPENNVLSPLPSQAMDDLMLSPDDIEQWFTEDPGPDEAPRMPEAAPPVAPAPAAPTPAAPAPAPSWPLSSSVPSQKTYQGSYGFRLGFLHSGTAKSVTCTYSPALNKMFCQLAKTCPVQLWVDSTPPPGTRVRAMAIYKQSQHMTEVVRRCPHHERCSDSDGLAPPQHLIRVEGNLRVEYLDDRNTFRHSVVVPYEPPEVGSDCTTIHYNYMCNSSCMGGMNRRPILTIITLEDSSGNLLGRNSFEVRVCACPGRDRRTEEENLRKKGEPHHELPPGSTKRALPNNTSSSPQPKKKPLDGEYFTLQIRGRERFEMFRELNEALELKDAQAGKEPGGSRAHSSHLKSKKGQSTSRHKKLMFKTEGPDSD
Method in brief: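 First, HCT116 reporter cells settle for 5 h at 37C. Next, DMSO compound solutions are pinned in (217-fold dilution) and left 16 h. Finally, CCF4-AM substrate is loaded 2 h at room temperature and the 460/530 nm ratio read.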

[4] = TOX21_p53_BLA_p3_viability: Viability Assessment in the Tox21 HCT-116 p53 Agonism Beta-lactamase Assay, Phase 3 (AID 2283593);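 further: cells exposed to compound for 16 h before reading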
Method in brief: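 HCT-116 cells (4000/well) rested 5 h at 37C, then got DMSO compounds by pin tool (217-fold dilution) for 16 h at 37C, 5% CO2. After the bla read, CellTiter-Glo was added and luminescence read at 30 min, room temperature.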

[5] = biological target: Cellular tumor antigen p53 (Homo sapiens) (UniProt P04637); assay: TOX21_p53_BLA_p3_ratio: Tox21 HCT-116 p53 Agonism Beta-lactamase Assay, Ratio, Phase 3 (AID 2283596)
Method in brief: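 Cells were seeded at 4000/well, rested 5 h at 37C, then dosed with DMSO compound solutions (217-fold dilution) for 16 h. CCF4-AM substrate was loaded for 2 h at room temperature, and the 460/530 nm emission ratio was fitted for gain of signal versus DMSO.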

[6] = TOX21_p53_BLA_p4_viability: Viability Assessment in the Tox21 HCT-116 p53 Agonism Beta-lactamase Assay, Phase 4 (AID 2283597);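 further: hits lower the luminescence signal meaning cytotoxicity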
Method in brief: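 4000 HCT116 cells per well; 5 h attachment; compounds from DMSO, 217-fold dilution; 16 h at 37C. Then CCF4-AM, 2 h RT, followed by CellTiter-Glo, 30 min RT, luminescence. Decrease = cytotoxicity.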

[7] = biological target: Cellular tumor antigen p53 (Homo sapiens) (UniProt P04637); assay: TOX21_p53_BLA_p5_ratio: Tox21 HCT-116 p53 Agonism Beta-lactamase Assay, Ratio, Phase 5 (AID 2283599)
Method in brief: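 HCT-116 cells carrying a p53-inducible beta-lactamase reporter were seeded at 4000 cells/well and dosed after 5 h with compound in DMSO (217-fold dilution). After 16 h at 37C, CCF4-AM substrate was added for 2 h, and the 460/530 nm emission ratio was scored as gain-of-signal versus DMSO.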

[8] = TOX21_p53_BLA_p5_viability: Viability Assessment in the Tox21 HCT-116 p53 Agonism Beta-lactamase Assay, Phase 5 (AID 2283600)
Method in brief: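 Decreased CellTiter-Glo luminescence denotes lost viability. Exposure: 16 h at 37C, 5% CO2, with compounds from DMSO stocks diluted 217-fold in wells of 4000 cells.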

[9] = biological target: Cellular tumor antigen p53 (Homo sapiens) (UniProt P04637); assay: TOX21_p53_BLA_p4_ratio: Tox21 HCT-116 p53 Agonism Beta-lactamase Assay, Ratio, Phase 4 (AID 2283601)
Method in brief: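 HCT116 cells carrying an inducible beta-lactamase reporter were plated at 4000 cells/well, rested 5 h, then exposed to compounds in DMSO (217-fold dilution) for 16 h at 37C. CCF4-AM substrate was loaded 2 h at room temperature; 460/530 nm emission ratio scored gain-of-signal versus DMSO.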

[10] = tested on: Thyroperoxidase (TPO), gene 54314; assay: CCTE_Simmons_AUR_rTPO: CCTE's Amplex UltraRed Assay for Thyroperoxidase (TPO) Inhibition, Simmons Lab (AID 2283662);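 on AC50: potency for loss of signal meaning inhibition of peroxidase activity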
Method in brief: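 Endpoint is decreased Amplex UltraRed fluorescence after a 30-min, 37C reaction of rat thyroid microsomes with 300 uM H2O2. Eight test concentrations (5 nM–87.5 uM final) in 0.5% DMSO, three biological replicates each.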

[11] = CCTE_Simmons_CellTiterGLO_HEK293T: Viability Assessment in CCTE's Assays for Thyroperoxidase (TPO) Inhibition, Simmons Lab (AID 2283665);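 on AC50: cells exposed to compound for 24 h before readout; actives reduce ATP signal below DMSO vehicle meaning cytotoxicity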
Method in brief: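 Luminescent ATP readout (CellTiter-Glo, 20 min at room temperature) after 24 hr exposure of HEK293T cells to 5 nM–87.5 uM final compound; signal loss relative to DMSO vehicle indicated cytotoxicity; dichlone titrated as positive control.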

[12] = biological target: Luciferin 4-monooxygenase (Photinus pyralis) (UniProt P08659); assay: CCTE_Simmons_QuantiLum_inhib_2: CCTE's Firefly Luciferase Inhibition Assay, Simmons Lab (AID 2283767)
Chain of Luciferin 4-monooxygenase (Photinus pyralis) (P08659 whole entry, looked up): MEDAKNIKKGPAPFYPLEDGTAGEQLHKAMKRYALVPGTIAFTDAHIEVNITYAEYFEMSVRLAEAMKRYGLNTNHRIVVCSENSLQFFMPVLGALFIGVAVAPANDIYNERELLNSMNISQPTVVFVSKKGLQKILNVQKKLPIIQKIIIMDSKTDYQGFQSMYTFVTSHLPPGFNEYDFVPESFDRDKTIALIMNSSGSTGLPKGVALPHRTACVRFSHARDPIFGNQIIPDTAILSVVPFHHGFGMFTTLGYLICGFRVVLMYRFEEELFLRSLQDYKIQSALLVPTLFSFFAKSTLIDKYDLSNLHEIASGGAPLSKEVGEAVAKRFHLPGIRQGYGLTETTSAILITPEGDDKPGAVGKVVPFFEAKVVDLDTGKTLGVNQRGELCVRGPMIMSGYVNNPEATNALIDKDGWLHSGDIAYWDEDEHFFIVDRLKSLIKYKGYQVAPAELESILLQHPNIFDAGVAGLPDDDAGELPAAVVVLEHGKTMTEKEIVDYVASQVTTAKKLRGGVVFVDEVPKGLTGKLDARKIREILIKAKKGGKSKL
Method in brief: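 Cell-free QuantiLum luciferase, 5 ng/well; compounds 5 nM–87.5 uM final, 8 conc, 0.5% DMSO; 30 min, 37C, dark. Detection reagent (150 uM D-luciferin, 147 uM dATP, CoA, DTT, pH 7.8 final) injected per well, kinetic luminescence. Triplicate biological replicates.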

[13] = tested on: chicken Androgen Receptor (AR), gene 422165; assay: ATG_chAR_XSP1: Attagene TRANS-FACTORIAL Multi-Species (XSP1) HepG2 Assay for chicken Androgen Receptor (AR) (AID 2283768)
Method in brief: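 Reporter mRNA read by RT-PCR with fluorescent labelling and capillary electrophoresis 24 h after chemical dosing of transiently transfected HepG2 cells. Chicken AR-Gal4 chimera, partially stimulated with 3 nM 6-alpha-fluorotestosterone; activity fitted upward relative to DMSO.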

[14] = tested on: frog Androgen Receptor (AR), gene 399456; assay: ATG_frAR_XSP1: Attagene TRANS-FACTORIAL Multi-Species (XSP1) HepG2 Assay for frog Androgen Receptor (AR) (AID 2283770)
[15] = tested on: zebrafish Androgen Receptor (AR), gene 100005148; assay: ATG_zfAR_XSP1: Attagene TRANS-FACTORIAL Multi-Species (XSP1) HepG2 Assay for zebrafish Androgen Receptor (AR) (AID 2283771)
Method in brief: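 Gain-of-signal versus DMSO was measured as reporter transcripts quantified by RT-PCR, fluorescent labelling and capillary electrophoresis after 24 h chemical exposure. The cells were HepG2 expressing a chimeric zebrafish AR-GAL4, co-stimulated with 3 nM 6-alpha-fluorotestosterone.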

[16] = biological target: zebrafish Estrogen Receptor (ESR1), esr1 (gene 259252) (UniProt P57717); assay: ATG_zfER1_XSP1: Attagene TRANS-FACTORIAL Multi-Species (XSP1) HepG2 Assay for zebrafish Estrogen Receptor (ESR1) (AID 2283772)
Chain of zebrafish Estrogen Receptor (ESR1), esr1 (gene 259252) (P57717 whole entry, looked up, the tested form may be a part): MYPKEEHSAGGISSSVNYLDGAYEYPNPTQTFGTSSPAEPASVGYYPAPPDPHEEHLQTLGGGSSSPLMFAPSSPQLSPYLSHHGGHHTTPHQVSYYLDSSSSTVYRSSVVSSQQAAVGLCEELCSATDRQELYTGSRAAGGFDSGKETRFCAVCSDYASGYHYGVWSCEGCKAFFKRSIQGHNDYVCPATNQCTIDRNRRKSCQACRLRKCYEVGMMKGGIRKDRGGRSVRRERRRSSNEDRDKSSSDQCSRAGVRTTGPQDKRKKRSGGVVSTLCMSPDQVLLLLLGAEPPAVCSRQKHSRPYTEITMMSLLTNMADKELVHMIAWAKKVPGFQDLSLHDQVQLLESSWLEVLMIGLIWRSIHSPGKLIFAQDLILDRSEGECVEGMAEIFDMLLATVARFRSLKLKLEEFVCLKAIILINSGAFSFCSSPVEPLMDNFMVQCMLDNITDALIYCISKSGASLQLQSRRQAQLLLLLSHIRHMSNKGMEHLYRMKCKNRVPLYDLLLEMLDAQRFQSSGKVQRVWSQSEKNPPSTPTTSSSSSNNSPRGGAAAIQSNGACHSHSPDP
Method in brief: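 HepG2 cells transiently transfected with a GAL4-UAS reporter and chimeric zebrafish ER-Gal4, dosed 24 h with 3 nM 6-alpha-fluorotestosterone present. Reporter mRNA measured by RT-PCR and capillary electrophoresis; gain of signal versus DMSO.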

[17] = tested on: zebrafish Estrogen Receptor (ESR2B), gene 317733; assay: ATG_zfER2b_XSP1: Attagene TRANS-FACTORIAL Multi-Species (XSP1) HepG2 Assay for zebrafish Estrogen Receptor (ESR2B) (AID 2283773)
Method in brief: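 Human hepatoma HepG2, transiently transfected with multi-reporter units; exogenous zebrafish ESR2B-Gal4 activity measured. Exposure 24 h alongside 3 nM 6-alpha-fluorotestosterone to partly stimulate AR.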

[18] = CEETOX_H295R_MTT_cell_viability: Viability Assessment in the CeeTox HT-H295R MTT Assay (AID 2283718; active means hit-call score of the fitted dose curve at least 0.9, where 1 is the maximum; inactive means score below 0.9)
Method in brief: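 H295R cells prestimulated 48 h with 10 uM forskolin, then exposed 48 h to test chemical (0.1% DMSO final). Viability by MTT (0.5 mg/ml, 4 h, 37 C), absorbance 570/650 nm; percent change versus DMSO, bidirectional fit.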

Measured: AC50

O=C1C=CC(=O)N1c1ccc(Cc2ccc(N3C(=O)C=CC3=O)cc2)cc1
inactive: [4] | [5]
active: [1] 157 µM | [2] 71 µM | [3] 29.1 µM | [6] 75.2 µM | [7] 74.4 µM | [8] 86.3 µM | [9] 68 µM

CCC/C=C/CO
inactive: [1] | [2] | [3] | [5] | [7] | [8] | [9]

CCc1cccc(C)c1N(C(=O)C(=O)O)C(C)COC (centres undefined)
inactive: [1]

CCCCCCCC/C=C\CCCCCCCC(=O)OCC(O)CO (centres undefined)
inactive: [1]

CC(C)CCCC(C)CCO (centres undefined)
inactive: [1] | [2] | [3] | [4] | [7] | [8] | [9]

N#CCCOCCC#N
inactive: [1]

O=C=Nc1cccc2c(N=C=O)cccc12
inactive: [1]

COc1ccccc1C=O
inactive: [1]

CC(C)OC=O
not listed: [13] | [14] | [15] | [16] | [17] | [18]
inactive: all other assays above

CCCCCC/C=C/CCCCCCCC(=O)O
inactive: [1] | [2] | [3] | [4] | [5] | [6] | [7] | [8] | [9]

CCCCCCCC/C=C\CCCCCCCC(=O)N(C)CC(=O)O
inactive: [12]
active: [1] 128 µM | [2] 37.1 µM | [3] 51.5 µM | [4] 45.1 µM | [5] 81.1 µM | [6] 83.3 µM | [7] 79.6 µM | [8] 43.7 µM | [9] 83.7 µM | [10] 16.4 µM | [11] 24.4 µM

CC(C)(C)c1cc(CCC(=O)OCC(COC(=O)CCc2cc(C(C)(C)C)c(O)c(C(C)(C)C)c2)(COC(=O)CCc2cc(C(C)(C)C)c(O)c(C(C)(C)C)c2)COC(=O)CCc2cc(C(C)(C)C)c(O)c(C(C)(C)C)c2)cc(C(C)(C)C)c1O
inactive: [1]

CCC(=O)OC(C)c1ccccc1 (centres undefined)
inactive: [1] | [2] | [3] | [5] | [7] | [8] | [9]

CCc1cc(Cc2cc(CC)c(N)c(CC)c2)cc(CC)c1N
active: [6] 68 µM
inactive: [1] | [2] | [3] | [4] | [5] | [7] | [8] | [9]

Cc1ccc2c(c1)OCC(=O)CO2
inactive: [1] | [2] | [3] | [5] | [6] | [9]

CCOC(C=C(C)CCC=C(C)C)OCC
inactive: [1]

O=C(c1ccccc1)c1ccc(O)cc1O
active: [10] 6.04 µM and 5.41 µM | [13] 1.98 µM | [14] 3.28 µM | [16] 4.2 µM | [17] 2.7 µM
not listed: [8] | [18]
inactive: all other assays above

O=C=NCc1cccc(CN=C=O)c1
inactive: [1]

C=CCOC(=O)CC(C)C
inactive: [1] | [2] | [3] | [4] | [6] | [7] | [8] | [9]

CN(C)C(C)(C)CO
inactive: [1]

Cc1ccc([N+](=O)[O-])c(C)c1
inactive: [1] | [2] | [3] | [4] | [5] | [7] | [8] | [9]

CC(C)(C)C(=O)C1C(=O)c2ccccc2C1=O
inactive: [1] | [2] | [3] | [4] | [6] | [7] | [8] | [9]
active: [4] 62 µM | [5] 42.7 µM and 35.6 µM | [7] 67.3 µM

CCN(CC)c1ccc(C=O)c(O)c1
inactive: [1]

CO[Si](CCCOCC1CO1)(OC)OC (centres undefined)
inactive: [1] | [2] | [4] | [5] | [6] | [7] | [8] | [9]
active: [3] 86.5 µM

CCc1ccc(C)nc1
inactive: [1]

Cc1cc(C)c(O)c(C(C)(C)C)c1
inactive: [1]

CC1=CCC(=O)O1
inactive: [1]

CCOC(=O)CCC(C)=O
inactive: [2] | [3] | [5] | [7] | [8] | [9]

N#Cc1ccccc1O
inactive: [1] | [18]

CC(C)CC=C(C=O)c1ccccc1
inactive: [2] | [4] | [5] | [6] | [9]

CN(N=O)C(=O)N[C@@H]1[C@@H](O)[C@H](O)[C@@H](CO)O[C@@H]1O
inactive: [2] | [3] | [4] | [5] | [6] | [7] | [8] | [9]
